Test results reported in PubChem BioAssay (NCI).
The panel holds about 79,000 compounds, 15% with a hit somewhere; the sample as a whole holds those more often. A number with no mark means an inactive call. Activity calls are given as the source filed them. Cut-off read from the data, not from the text of the source: active = growth inhibition above about 70%; inactive = the rest.

Legend:
[1] = NCI Yeast Anticancer Drug Screen. Data for the rad50 strain (AID 155);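 note: 0% = growth of vehicle-only cultures of the same strain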; settings: S. cerevisiae rad50 strain growth inhibition; at 50.0 µM; active compounds read high
In short: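 Growth of the mutant yeast was measured after compound exposure and referenced to vehicle-treated cultures.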

[2] = NCI Yeast Anticancer Drug Screen. Data for the mec2-1 strain (AID 157); settings: S. cerevisiae mec2-1 strain, at 50.0 µM, active compounds read high
In short: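 Growth inhibition is read against vehicle-treated controls after compound exposure of the mec2-1 yeast strain, which is defective in DNA damage repair or cell cycle control.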

[3] = NCI Yeast Anticancer Drug Screen. Data for the sgs1 mgt1 strain (AID 161);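 note: 0% = growth of cultures given vehicle only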; settings: S. cerevisiae sgs1 mgt1 strain, at 50.0 µM, active compounds read high
In short: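 Percent growth inhibition was derived by comparing compound-exposed mutant yeast with vehicle-exposed cultures. The strain carries alterations in DNA damage repair.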

[4] = NCI Yeast Anticancer Drug Screen. Data for the cln2 rad14 strain (AID 165);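 note: 0% = growth equal to vehicle treated cultures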; settings: S. cerevisiae cln2 rad14 strain, at 50.0 µM, active compounds read high
In short: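 Growth inhibition, relative to vehicle-treated controls, is the read-out. The test organism is a yeast strain with defined genetic alterations, cln2 rad14.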

[5] = NCI Yeast Anticancer Drug Screen. Data for the bub3 strain (AID 167); settings: S. cerevisiae bub3 mutant strain, at 50.0 µM, active compounds read high
In short: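 Whole-cell yeast assay. The mutant strain was incubated with compounds, and growth inhibition was determined by comparison with vehicle-treated cells.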

[6] = NCI Yeast Anticancer Drug Screen. Data for the mlh1 rad18 strain (AID 175); settings: S. cerevisiae mlh1 rad18 strain growth inhibition; at 50.0 µM; active compounds read high
In short: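 Cells of a genetically altered yeast strain, deficient in DNA damage repair, were treated with compound. Their growth was then compared with that of vehicle-treated cultures to give inhibition.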

Row | SMILES | growth inhibition [1] | growth inhibition [2] | growth inhibition [3] | growth inhibition [4] | growth inhibition [5] | growth inhibition [6]
1 | COc1ccc(NC(=O)Nc2ccc(Br)cc2)cc1 | -9.55% | 5.7% | -0.15% | -34% | -4.6% | -15.2%
2 | Cc1ccccc1N=Cc1ccccc1O.[Co] | 12.2% | 11.2% | 27.4% | -17.4% | 0.3% | 32%
3 | C=CCc1nc2c([nH]1)c(=O)n(C)c(=O)n2C | 33.5% | -2.2% | 37.6% | 11.7% | -6.8% | 18.6%
4 | S=C1NC=CC(S)N1 (stereo not given) | -3.3% | 5.95% | 6.6% | 10.3% | 11.2% | -1.35%
5 | O=C(Oc1ccccc1Cl)C1=C(C(=O)Oc2ccccc2Cl)CCC1 | 51.4% | -1.2% | 45.5% | -1.45% | 4.55% | 9.75%
6 | COc1ccc(/C=C/C(=O)c2ccccc2)cc1 | 25.7% | -18.1% | -12.6% | 2.25% | -28.9% | 4.9%
7 | COc1ccc(C2C3=C(COC3=O)OC(C)(C)Oc3cc4c(cc32)OCO4)cc1 (stereo not given) | -3% | 0.85% | 13.7% | 6.5% | 36.1% | -19.9%
8 | O=C(c1ccccc1)C1Nc2ccc(Cl)cc2C2C=CCC12 (stereo not given) | -1.2% | -7.75% | 6.4% | -7.95% | -0.35% | 14.8%
9 | CCOC(CCl)(NC(C)=O)C(=O)OC (stereo not given) | -0.5% | -9.7% | -9.55% | -8.75% | 4.3% | -8.1%
10 | COC(=O)c1cc2c(cc1CC1Cc3cc4c(cc3C1=O)CCC4)CCC2 (stereo not given) | -16.1% | -42.3% | -10.4% | 9.3% | 19.6% | 1.65%
11 | O=C(Nc1ccc(C(=O)O)cc1)Nc1cccc(F)c1 | 14.8% | 8.35% | 10.2% | 14.6% | 22.6% | 13.8%
12 | COC(=O)c1c(C(=O)c2ccccc2)nn2c(-c3ccccc3)c(-c3ccccc3)c(-c3ccccc3)c(-c3ccccc3)c12 | 10.3% | -1.6% | -23.6% | 7.05% | -1.1% | 0.1%
13 | Nc1[nH]c(=S)[nH]c(=O)c1NS(=O)(=O)c1cccc([N+](=O)[O-])c1 | -14.1% | -10% | -22.1% | -18.2% | -11.4% | 12.8%
14 | CCC(C)Sc1nc2ccc(NC(=O)/C=C/C(=O)O)cc2s1 (stereo not given) | 31.5% | 10% | 11.7% | 15.7% | 13.5% | 16.1%
15 | C[N+](C)(C)CC(=O)c1ccc[nH]1 | 2.1% | -11.2% | 14.9% | -0.8% | 1.4% | 13.1%
16 | COC(=O)c1nc2c(n(C)/c1=N/C(=O)Nc1ccccc1)CCCC2 | 61.5% | -2.9% | 4.25% | -7.65% | 4.65% | -50.6%
17 | Cc1ccccc1NC(=O)Nc1ccccc1C | -3.8% | -15.3% | 3.45% | -23% | -20.2% | -11.9%
18 | O=c1c2ccccc2oc2nc3ccc(Cl)cc3n12 | -6.3% | -7.5% | 0.45% | -30.9% | 10.6% | -1.85%
19 | CCCCCCCC/C=C\CCCCCCCC(=O)NCCN(CC)CC | 98.7% (active) | 99.3% (active) | 99.3% (active) | 96.8% (active) | 98.7% (active) | 98.8% (active)
20 | CC(C)COC(=O)c1ccc(NC(=O)CN2CC(C)OC(C)C2)cc1 (stereo not given) | 43.8% | -10.4% | 61.9% | 56.5% | 7.95% | 47%

Row | SMILES | growth inhibition [1] | growth inhibition [2] | growth inhibition [3] | growth inhibition [4] | growth inhibition [5] | growth inhibition [6]
21 | O=C(O)/C=C/C(=O)Nc1cccc2c1Cc1ccccc1-2 | -7.2% | 9% | 20.9% | -29.5% | -4.3% | 19.9%
22 | O=[N+]([O-])c1ccc(S(=O)(=O)N/N=C\c2cc([N+](=O)[O-])ccc2O)cc1 | 11.8% | -1.4% | 11.2% | -35.2% | 1.55% | 26.6%
23 | CC1(C)CCCC/C1=N\O | 5.5% | 24.2% | 3.8% | 24.4% | 23.2% | 3.3%
24 | O=C(COc1ccc(Cl)c(Cl)c1)NCc1cccc(NC(=O)CBr)c1 | 99.2% (active) | 99.5% (active) | 45.2% | 99.5% (active) | 99.2% (active) | 99.2% (active)
25 | COc1ccc2nc3ccccc3c(NCCCN(C)C)c2c1[N+](=O)[O-] | -8.1% | -19.6% | 12.9% | -22.2% | -13.3% | -4.7%
26 | CC12CCC(O)CC1=CCC1C2CCC2(C)C(C(=O)O)=CCC12 (stereo not given) | 1.3% | 46.5% | 29.6% | 21.8% | 49.1% | 34.5%
27 | Cn1c(=O)c2c(nc3n2C(CCl)CO3)n(C)c1=O (stereo not given) | 40.5% | 12.8% | 7.75% | 9.5% | 34% | 32.4%
28 | CN1CCc2ccccc2C1Cc1cc(OCc2ccccc2)ccc1N (stereo not given) | 36.2% | 1.25% | 23.6% | 30.6% | 14.8% | 22.1%
29 | CC(=O)Nc1ccc(Br)cc1C | 25.1% | 1.95% | 2.25% | -10.9% | -2.4% | 30.6%
30 | COc1ccc(/C=N/NC(=O)C(=O)Nc2ccc(Cl)c([N+](=O)[O-])c2)cc1OC | 2.15% | -20.9% | -0.65% | 2.85% | -4.1% | -6.4%
31 | CC(C)(NC(=O)OC12CC3CC(CC(C3)C1)C2)C(=O)O | -11.1% | -20.1% | 3.1% | -12.6% | 3.45% | -5.35%
32 | Nc1cc(Br)cc2c1-c1ccc(Br)cc1C2=O | 15.1% | -10.6% | 1.35% | -54.9% | 5.15% | 10%
33 | CCC(=O)OC1CCC(OC(=O)CC)CC1 (stereo not given) | 7.3% | 9.8% | 2.45% | -1.9% | -6.05% | -6.2%
34 | Cc1ccc(C(=O)OC2C(OC(=O)Nc3ccccc3)OC(COC(=O)c3ccccc3)C2OC(=O)c2ccccc2)cc1 (stereo not given) | 1.95% | 10.1% | 9.45% | 13.8% | -12.4% | 30%
35 | CN1C(=O)C(O)C[C@@H]1c1ccc(F)cc1 (stereo not given in full) | -5% | 6.8% | 12.7% | 16.6% | -0.25% | -30.4%
36 | CC(=NC1CCCCC1)c1ccccc1O | 24.4% | -11.1% | -3.35% | -23.9% | 13.6% | 16.8%
37 | CC(CC[C@@H](O)C(C)(C)O)C1[C@@H](O)CC2(C)C3CC(O)C4C(C)(C)[C@@H](OC5OC(CO)C(O)C(O)C5O)CC[C@@]45C[C@@]35CC[C@]12C (stereo not given in full) | -14.9% | 2.65% | 0.15% | -30.2% | -5.9% | -28.1%
38 | CCOC(=O)C(NC(=O)CC(C)C)(NC(C)C)C(F)(F)F (stereo not given) | -8.45% | -2.25% | -9.4% | -8.1% | -3.45% | -12.9%
39 | CC(=O)Oc1cc2c(c3ccc4ccccc4c13)CCc1ccccc1-2 | 11.8% | -11.7% | 10.1% | 10.2% | 0.1% | 4.9%
40 | CC1(C)OC[C@@H](O)[C@H](Br)CO1 | -14.7% | -36% | -20.9% | -3.95% | -32.9% | -28.1%
